An excerpt weighted towards active compounds, which were near 1.3% of everything screened.
Gli-Sufu block: Gli-Sufu pathway antagonism. Sufu-KO-LIGHT fibroblasts, Gli luciferase reporter luminescence. inhibition, % at 5 µM. actives 0.74% (n = 340,000). AID 588413;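 active means inhibition above about 55%, limit read from the data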;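 further: 0% = DMSO-treated cells and 100% = wells with medium but no cells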
NR2F2 inh: inhibitors of human COUP-TFII (NR2F2); inhibition, % at 8.6 µM; actives 0.7% (n = 370,000); P24468; HEK293T NGFI-A luciferase reporter, luminescence;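 active means inhibition above a per-plate cutoff, mean inhibition of test wells between control levels plus 3 SD, cut at about 38% in these data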;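 further: cells cotransfected with COUP-TFII expression vector driving the NGFI-A reporter; 0% = median of COUP-TF2 test wells and 100% = reporter-only cells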
NCOA3 inh: human NCOA3 inhibition | HEK293 GAL4-SRC3 luciferase reporter, luminescence | inhibition, % at 3.6 µM | actives 0.17% (n = 360,000) | AID 588352;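 active means inhibition above a per-campaign cutoff, the mean of all compounds plus 3 SD, cut at about 60% in these data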;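 further: 0% = DMSO-treated cells and 100% = gossypol-treated cells at 36 µM; higher means less SRC3-driven luciferase light from the GAL4 reporter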
NR5A2 inv ag: NR5A2 inverse agonism in reporter assay; O00482; HEK293T StAR-luciferase reporter, LRH-1 transfected, 24 h; inhibition, % at 3.6 µM; actives 0.13% (n = 360,000); AID 602396;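 active means inhibition above the mean inhibition of all tested compounds plus 3 SD, cut at about 73% in these data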;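 further: 0% = DMSO wells and 100% = reporter-only cells lacking LRH-1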
Target sequence (O00482 whole entry, looked up): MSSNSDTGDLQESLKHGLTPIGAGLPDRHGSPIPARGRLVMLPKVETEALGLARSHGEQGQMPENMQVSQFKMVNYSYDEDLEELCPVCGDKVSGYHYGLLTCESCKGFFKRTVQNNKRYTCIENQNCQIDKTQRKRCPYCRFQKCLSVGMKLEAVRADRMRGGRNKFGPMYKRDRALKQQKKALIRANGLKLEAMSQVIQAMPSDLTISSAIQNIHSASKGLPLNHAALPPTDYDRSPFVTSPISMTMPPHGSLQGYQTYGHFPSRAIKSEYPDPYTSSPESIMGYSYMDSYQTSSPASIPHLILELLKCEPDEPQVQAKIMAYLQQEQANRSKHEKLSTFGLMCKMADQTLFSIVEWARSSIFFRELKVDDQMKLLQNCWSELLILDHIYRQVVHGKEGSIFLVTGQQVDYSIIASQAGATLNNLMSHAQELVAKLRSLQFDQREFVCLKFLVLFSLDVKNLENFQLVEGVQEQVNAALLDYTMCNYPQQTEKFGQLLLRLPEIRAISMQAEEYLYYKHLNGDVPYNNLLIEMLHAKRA
SRC1 inh: human NCOA1 inhibition; Q15788; HEK293 GAL4-SRC1 luciferase reporter, luminescence; inhibition, % at 3.6 µM; actives 0.12% (n = 360,000); AID 588354;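 active means inhibition above the campaign mean plus 3 SD, with each screening campaign given its own cutoff, cut at about 60% in these data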;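 further: 0% = DMSO treated cells and 100% = gossypol at 36 µM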
NCOA2 inhibitor: human SRC2 (NCOA2) inhibition; HEK293 GAL4-SRC2 luciferase reporter, luminescence; inhibition, % at 9 µM; actives 0.17% (n = 370,000);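 active means inhibition above the mean inhibition of all tested compounds plus 3 SD, set per campaign, cut at about 52% in these data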;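 further: 0% = DMSO treated cells and 100% = cells given Gossypol at 36 µM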
VP16 Luc counter: VP16 inhibition counter-screen for COUP-TFII; shares compounds with NR2F2 inh; HEK293 Gal4-VP16 luciferase reporter, luminescence; inhibition, % at 8.5 µM; actives 25% (n = 2,500); in the data active means inhibition above about 13%
COUP-TFII conf: confirmation of human COUP-TFII (NR2F2) inhibitors | shares compounds with NR2F2 inh | HEK293 NGFI-A luciferase reporter, luminescence | inhibition, % at 8.5 µM | actives 45% (n = 2,500);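 active means mean inhibition over three repeats above a set limit taken from the earlier primary screen, cut at about 38% in these data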;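 further: 100% = cells given the luciferase reporter alone without the COUP-TF2 vector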
* marks the source's active call; other numbers are inactive results; · = not tested or not shown.

SMILES | Gli-Sufu block | NR2F2 inh | NCOA3 inh | NR5A2 inv ag | SRC1 inh | NCOA2 inhibitor | VP16 Luc counter | COUP-TFII conf
C=CCN1C(=O)c2[nH]nc(-c3ccccc3)c2C1c1ccc(C)cc1 (stereo not drawn) | · | -7.9 | · | · | · | -6.4 | · | ·
COC(=O)c1ccc(N)c2c(N)ccc(C(=O)OC)c12 | · | -8.1 | · | · | · | -12.8 | · | ·
CCCCNC(=O)C1(C)CCN1C(=O)c1ccc2ccccc2n1 (stereo not drawn) | · | 10.2 | 6.3 | 9.0 | -9.0 | 4.9 | · | ·
COc1ccc(CNC(=O)c2sc(=O)n(Cc3ccc(-c4ccccc4)cc3)c2C)cc1OC | · | 44.5* | 14.6 | 42.6 | 9.7 | 19.4 | 1.7 | 40.7*
O=S1(=O)CC(N2CCC(c3ccccc3)CC2)CN1Cc1cn(Cc2ccc(C(F)(F)F)cc2)nn1 (stereo not drawn) | · | 19.4 | · | · | · | 18.1 | · | ·
Cc1ccc2nc(NC(=O)CSCC(=O)OCC(=O)c3ccc(Br)cc3)sc2c1 | 26.2 | 40.0* | 36.1 | -0.5 | 2.1 | 44.5 | 67.4* | 48.8*
C[C@@H]1CN([C@H](C)CO)C(=O)CCCn2cc(nn2)CO[C@H]1CN(C)S(=O)(=O)c1ccc(Cl)cc1 | · | -5.3 | · | · | · | 5.0 | · | ·
CC(C)(C)c1ccc(-c2noc(CCC(N)=O)n2)cc1 | 75.8* | 84.9* | 59.1 | 76.3* | 51.3 | 83.2* | 72.4* | 88.3*
CC1=CC(=O)C(C(C)C)=C/C1=N/OC(=O)c1cccc([N+](=O)[O-])c1 | 3.6 | 17.0 | 16.8 | 26.0 | 1.0 | 26.6 | · | ·
CCOC(=O)C1CCN(C(=O)c2ccc(OCC(=O)Nc3cccc(C(F)(F)F)c3)c(OC)c2)CC1 | 38.4 | 65.7* | 12.5 | 32.6 | 24.6 | 37.3 | -5.5 | 59.0*
CCN1C(=O)/C(=C\c2ccc(F)cc2)N=C1SCC(=O)NCc1ccco1 | 2.3 | -5.9 | 31.0 | 16.4 | 9.8 | 7.2 | · | ·
O=C(c1cc(COc2cccc3cccnc23)on1)N1CCC[C@H]1CO | · | -4.5 | -19.4 | -9.6 | -2.5 | -41.5 | · | ·
Cc1ccc(CNC(=O)C(=O)NCC2OCCN2S(=O)(=O)c2ccc(Br)cc2)cc1 (stereo not drawn) | 5.9 | 47.6* | 23.6 | 23.9 | -47.8 | 8.0 | -1.7 | 12.2
O=C(COc1ccc2c3c(c(=O)oc2c1)CCCC3)NCCN1CCOCC1 | -5.1 | · | 2.4 | 42.9 | 1.4 | · | · | ·
Cc1oc(-c2cc(F)ccc2F)nc1CN1CCN(c2ncnc3ccccc23)CC1 | 53.8 | 43.0* | 27.6 | 16.3 | 5.8 | 21.9 | 0.9 | 22.7
O=C(Nc1ccc(Cc2ccncc2)cc1)c1ccc(S(=O)(=O)N2CCCC2)cc1 | 41.6 | 68.6* | 26.3 | 26.6 | 21.7 | 13.1 | 11.0 | 52.2*
COC(=O)c1cc(=O)nc(NN=C(C)C)s1 | · | 8.9 | · | · | · | 18.9 | · | ·
O=C(Nc1ccc(C(=O)O)cc1)/C(=C\c1ccco1)NC(=O)c1ccco1 | -10.4 | -2.6 | 3.1 | -5.0 | 1.8 | 1.8 | · | ·
Nc1ccc2nc(SCC(=O)N3CCN(c4ccccc4)CC3)sc2c1 | 5.0 | 55.4* | 25.1 | 31.8 | 11.3 | 3.3 | -9.9 | 28.9
Nc1nc2ccccc2cc1C(=O)NCc1ccc(-c2ccccc2)cc1 | · | 64.6* | · | 57.9 | · | 17.0 | 6.9 | 67.9*
O=C(C1CCN(c2ncnc3c2nc2n3CCCCC2)CC1)N1CCN(c2cccc(Cl)c2)CC1 | 55.6* | 49.7* | 24.8 | 11.7 | 15.9 | 22.6 | -0.1 | 23.2
COC(=O)/C=C/c1ccccc1CN1[C@@H](CC(=O)OC)c2ccccc2S1(=O)=O | -1.0 | -7.2 | -8.5 | 1.6 | -12.3 | -7.2 | · | ·
CN(Cc1ccccc1)C(=O)c1ccc(NC(=O)Cc2ccc(NC(=O)C3CCCN(C(=O)CCc4ccccc4)C3)cc2)cc1 (stereo not drawn) | 28.8 | 75.3* | 23.2 | 42.2 | 25.4 | 8.1 | 7.5 | 69.7*
O=C(Nc1ccc(S(=O)(=O)N2CCCC2)cc1)c1ccc(CN2CCc3ccccc3C2)cc1 | 51.5 | 76.7* | 52.7 | 59.6 | 31.8 | 9.8 | -0.3 | 70.9*
CN(C)C(=O)c1cccc(-c2cnc3c(NC=O)cc(-c4cccc(C(F)(F)F)c4)cn23)c1 | · | 46.0* | -1.9 | 4.6 | 9.9 | 0.3 | 0.3 | -19.4
SMILES | Gli-Sufu block | NR2F2 inh | NCOA3 inh | NR5A2 inv ag | SRC1 inh | NCOA2 inhibitor | VP16 Luc counter | COUP-TFII conf
O=C(Nc1ccc(S(=O)(=O)N2CCCCC2)cc1)c1ccncc1 | 19.9 | 6.6 | 10.8 | 6.2 | -8.3 | 18.6 | · | ·
CN(C(=O)c1cccc(NC(=O)Cc2ccc(NC(=O)C3CCCN(C(=O)CCc4ccccc4)C3)cc2)c1)C1CCCCC1 (stereo not drawn) | 17.5 | 77.3* | 6.4 | 48.5 | 34.5 | 23.0 | -0.5 | 62.1*
CC(C)(C)c1ccc(-c2noc(CCC(=O)Nc3cccnc3)n2)cc1 | 70.6* | 77.8* | 41.1 | 36.9 | 20.6 | 79.7* | 58.6* | 76.6*
CCOCCCNC(=O)c1ccc2c(c1)ncn2-c1ccc(C)cc1C | 30.7 | -0.4 | -9.5 | 5.8 | -14.0 | -13.8 | · | ·
N#CCc1ccc(NC(=O)c2ccc(CN3CCc4ccccc4C3)cc2)cc1 | 2.2 | 55.8* | 7.2 | 21.2 | 8.9 | 4.9 | 0.4 | 55.8*
Oc1cccc2ccc(Nc3ccccn3)nc12 | 15.0 | 38.8* | 39.1 | 24.0 | -4.8 | -8.4 | -1.8 | 29.1
CCN1C(=NCCOC)N[C@@H](CCc2ccccc2)[C@H](C(=O)OC)[C@H]1C | 10.3 | 10.1 | 4.7 | 13.4 | -0.7 | -24.2 | · | ·
O=C(CN1C(=O)c2ccccc2S1(=O)=O)c1ccc(Cl)cc1Cl | 89.8* | 91.0* | 62.0* | 59.1 | 55.0 | 87.1* | 70.5* | 90.1*
CCN1CCN(C(c2cccnc2)c2c(NC(=O)c3ccco3)sc(C)c2C)CC1 (stereo not drawn) | 1.2 | 5.6 | -8.8 | -0.1 | -0.8 | -23.0 | · | ·
CCN1/C(=C/c2ccc3cc(C)ccc3[n+]2CC)Sc2cc(C)ccc21 | 90.2* | 63.4* | 35.6 | 56.8 | 19.9 | -18.3 | 8.6 | 53.2*
Nc1nonc1C(=O)NCCNCc1cc(Br)ccc1OCc1ccc(F)cc1 | 47.7 | 50.4* | 20.9 | 24.8 | 8.2 | 38.2 | 3.5 | 7.8
Cc1ccnc(Nc2nc(-c3sc(C)nc3C)cs2)c1 | -17.1 | 70.4* | -15.8 | -79.1 | -32.5 | 18.8 | -139.5 | 44.3*
Cc1c(P(=O)(c2ccccc2)c2ccccc2)c2ccccc2n1C | · | 3.6 | -41.9 | -13.4 | 4.3 | 5.2 | · | ·
O=C(N/N=C/C(Br)=C/c1ccccc1)c1ccncc1 | 2.6 | -0.9 | 10.1 | 8.6 | -33.7 | -21.3 | · | ·
Cc1c(C(=O)NCc2ccc(Cl)c(Cl)c2)sc(=O)n1Cc1ccc(S(C)(=O)=O)cc1 | · | 85.3* | -3.7 | 12.9 | 5.5 | 13.2 | -8.0 | 3.9
CN(CC(=O)Nc1cccc(S(=O)(=O)NC2=NCCCCC2)c1)Cc1ccc(C(C)(C)C)cc1 | 23.3 | 3.7 | -2.4 | -3.4 | -2.3 | 3.2 | · | ·
O=C(Nc1cccc(O)c1)c1cc(-c2ccc3c(c2)OCO3)on1 | -152.2 | 43.1* | -18.1 | -51.0 | -20.5 | 18.9 | -2.4 | 16.0
Cc1ccc(S(=O)(=O)NC2=NCN(CC(=O)O)CN2)cc1 | -4.9 | 4.5 | 9.0 | 2.4 | -5.9 | 4.0 | · | ·
CC(C)(C)c1ccc(-c2noc(CCC(=O)NCC3CCCO3)n2)cc1 (stereo not drawn) | 73.1* | 75.4* | 19.9 | 40.3 | 22.4 | 58.6* | 26.1* | 60.5*
